FECH inh = blocks human mitochondrial ferrochelatase activity; purified FECH, Ni-mesoporphyrin absorbance 550 nm; calls only at 10 µM (by protocol); actives 3.3% (n = 20,000); AID 1671448;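 active = enzyme reaction rate more than 3 SD below the solvent-only control wells on the same plate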;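 also: lower slope than DMSO wells means FECH inhibition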
Target sequence (P22830 whole entry, looked up): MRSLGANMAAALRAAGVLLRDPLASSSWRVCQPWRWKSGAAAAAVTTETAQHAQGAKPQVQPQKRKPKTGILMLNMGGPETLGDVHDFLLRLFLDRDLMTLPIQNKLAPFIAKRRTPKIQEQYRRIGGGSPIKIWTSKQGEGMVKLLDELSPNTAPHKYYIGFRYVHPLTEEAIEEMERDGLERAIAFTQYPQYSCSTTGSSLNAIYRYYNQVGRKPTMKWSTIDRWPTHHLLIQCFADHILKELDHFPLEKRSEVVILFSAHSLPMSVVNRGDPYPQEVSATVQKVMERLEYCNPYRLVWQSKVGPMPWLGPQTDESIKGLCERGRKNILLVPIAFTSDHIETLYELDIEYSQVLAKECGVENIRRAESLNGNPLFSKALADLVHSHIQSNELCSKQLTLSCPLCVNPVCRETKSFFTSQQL
* marks the source's active call; other numbers are inactive results; i = inactive; + = active, no number. This excerpt belongs to a sample that is enriched for hits.

SMILES | FECH inh
c1ccc(CCn2cc(-c3nc(-c4ccc5nc[nH]c5c4)no3)nn2)cc1 | i
CC(C)CN(Cc1ccc2c(c1)OCCCO2)Cc1ccccn1 | i
CC(C)(C)CNC(=O)c1[nH]cnc1C(=O)NC1CCC(O)CC1 (configuration not stated) | i
COc1ccccc1N1CCN(Cc2cnc(SC)nc2)CC1(C)C | i
Cc1cccc(C(=O)N(Cc2nc3nc(C)cc(C)n3n2)c2ccccc2)c1 | +
CN(Cc1ccncc1)Cc1nc(-c2cccnc2)no1 | i
CCc1c(C)nn(CCNC(=O)c2cnn3ccn(C)c23)c1C | i
CC(C)c1csc(C(=O)N2CC[C@@H]3CC[C@H](C2)N3C)n1 | i
COc1cccc(N2CC(NC(=O)c3ccc(Br)o3)CC2=O)c1 (configuration not stated) | i
Cc1ccc(CN2CCCN(CC(=O)Nc3ccc(C)cc3)S2(=O)=O)cc1 | +
O=C(N1CC(c2ccccn2)C1)C12CC3CC(CC(C3)C1)C2 | i
CCc1cc(Sc2ccccc2NC(=O)c2cccc(C)c2)n2ncnc2n1 | i
O=C(NC1CCCCC1)c1nc[nH]c1C(=O)N1CCC(O)C1 (configuration not stated) | i
O=C(NCC1CCCCC1)c1nc[nH]c1C(=O)NCc1ccccc1 | +
COc1ccccc1CNC(=O)c1[nH]cnc1C(=O)NCCN(C)C | i
COc1ccccc1CNC(=O)CN1c2ccc(Br)cc2-c2ccccc2S1(=O)=O | i
Cc1ccc(NC(=O)CN2C(=O)CC(c3ccccc3)=Nc3ccccc32)c(C)c1 | i
CN1CCCC(c2n[nH]c(=O)n2CCc2ccccc2)C1 (configuration not stated) | i
NC(=O)c1cccc(CC2CCN(C(=O)NCCc3ccccc3F)C2)c1 (configuration not stated) | i
OCCCNc1nc(Nc2cccc(F)c2)c2cnn(-c3ccccc3)c2n1 | i
COc1cccc(-c2[nH]ncc2C(=O)NCc2cccnc2-n2ccnc2)c1 | i
CCOc1ccc(Nc2nc(N(CC)CC)nc3c2cnn3-c2ccccc2)cc1 | i
Cc1ccc(N(Cc2nc3nc(C)cc(C)n3n2)S(=O)(=O)c2ccc(Cl)cc2)cc1 | +
Cc1ccc(C(=O)N(Cc2nc3nc(C)cc(C)n3n2)c2cccc(Cl)c2)cc1 | i
CN1CCN(C(=O)CN2c3ccc(Br)cc3-c3ccccc3S2(=O)=O)CC1 | +
SMILES | FECH inh
CC(=O)CN(c1nc2nc(C)cc(C)n2n1)S(=O)(=O)c1ccc(C)cc1 | i
Cc1ccc(C(=O)Nc2cnc3n2CCCC3)cc1N1CCNC1=O | i
Cc1ccc(-c2ccc(N3CCC(C(=O)NCCCN(C)Cc4ccccc4)CC3)nn2)cc1 | i
CC(C)n1c(CNS(=O)(=O)c2cccc3nsnc23)nc2cccnc21 | i
CCOC(=O)c1cccnc1-c1cnc2ccccc2c1 | i
O=C(Nc1ccc(Oc2cccnc2)cc1)c1ccccc1C1CCNC1 (configuration not stated) | i
O=C(CN1c2ccc(F)cc2-c2ccccc2S1(=O)=O)NCCCn1ccnc1 | i
NC1CCC([C@H]2CC(=O)Nc3n[nH]c(-c4cccs4)c32)CC1 (some centres not stated) | i
CSc1cccc(NC(=O)CN2CCN(Cc3ccc(F)cc3Cl)S2(=O)=O)c1 | i
Cc1ccn2c(=O)cc(COc3cccc(NC(=O)C(C)C)c3)nc2c1 | +
CCc1nc2nc(C)c(NC(=O)Nc3ccc(C)c(Cl)c3)c(=O)n2[nH]1 | i
Cc1ccc(CN2CCCN(CC(=O)Nc3ccc(F)cc3)S2(=O)=O)cc1 | i
O=c1cc(CN2CCOCC2)nc2nc(NCc3ccccc3)[nH]n12 | i
Cc1ccccc1NC(=O)CN1CCCN(Cc2ccc(Cl)cc2)S1(=O)=O | i
O=C(Nc1ccc2ncsc2c1)c1cccc(CN2CCCC(O)C2)c1 (configuration not stated) | +
Cc1nc(N(C)C)ncc1C(=O)N(Cc1ccncc1)CC1CCCO1 (configuration not stated) | i
CSc1nnc(CC2CCN(C/C=C/c3ccco3)CC2)n1C | i
COc1cc(NC(=O)N2CCC(n3cnc4cccnc43)CC2)cc(OC)c1OC | i
Cc1ccc(CN2CCCN(CC(=O)Nc3ccc(C)c(F)c3)S2(=O)=O)cc1 | i
O=C(CN1CCC(c2ccccc2C(=O)O)C1)NCc1ccccn1 (configuration not stated) | i
Cc1ccc(S(=O)(=O)N(Cc2ccccc2)Cc2nc3nc(C)cc(C)n3n2)cc1 | i
O=C(NCCN1CCCc2ccccc21)[C@@H]1C[C@@H]2C=C[C@H]1C2 | i
Cc1c(Cl)cccc1Nc1c(-c2ccc3c(c2)CCCC3)c(=O)c1=O | i
CCC1CN(Cc2cnc(N3CCCCC3)nc2)CCN1C(C)C (configuration not stated) | i
COc1cccc(NCc2nc3nc(C)c(Cc4ccc(Cl)cc4)c(=O)n3[nH]2)c1 | +
Cc1[nH]nc2c1C(c1cc(C(C)C)no1)CC(=O)N2 (configuration not stated) | i
CCOc1ccc(NC(=O)CN2CCCN(Cc3ccc(C)cc3)S2(=O)=O)cc1 | +
COc1cccc(Cn2c(CNC(=O)c3cccc(OC)c3)nc3cccnc32)c1 | i
